Reference: PubChem BioAssay AID743148 (Broad Institute, 2013)
A number with no mark means an inactive call.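 How the source made its calls: active means fitted half-maximal signal loss reached at or below twice the highest valid dose tested; inconclusive means flat curve with 30 to 70% loss, or a poor fit; inactive means the rest, including signal gain.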

Test: HepG2 cell cytotoxicity, dose response, cytotoxicity control, CellTiter-Glo luminescence, dry powder, set 4 (AID 743148)
Details: HepG2 viability, CellTiter-Glo ATP luminescence, 72 h; series mostly up to 26 µM; cytotoxicity, % activity (negative = signal loss; -100 = mitoxantrone control): at the top concentration

Compound	cytotoxicity, % activity (negative = signal loss; -100 = mitoxantrone control)
C[C@@H]1CC(=O)NN=C1c1ccc(F)c(F)c1	-4.1%
Cn1c(NC(=O)c2ccccc2)nc2ccccc21	-20.2%
C[C@@H]1CC(=O)NN=C1c1ccc(Cl)cc1	-21.9%
CCN(CC)c1ccc(C2=NNC(=O)CC2C)cc1[N+](=O)[O-] (stereo not drawn)	-1.46%
O=C1CN2Cc3c(ccc(Cl)c3Cl)N=C2N1	7.7%
CC(=O)Nc1ccc(C2=NNC(=O)C[C@H]2C)cc1[N+](=O)[O-]	34.2%
C[C@@H]1CC(=O)NN=C1c1ccc(N2CCOCC2)cc1	-26.2%
C[C@@H]1CC(=O)NN=C1c1ccc(C2CCCCC2)cc1	3.58%
C[C@@H]1CC(=O)NN=C1c1ccc(N2CCOCC2)c(F)c1	8.85%
C[C@@H]1CC(=O)NN=C1c1ccc(-c2cncnc2)cc1	-5.41%
C[C@H]1CC(=O)NN=C1c1ccc(N2CCOCC2)c(F)c1	-6.98%
COc1cc2c(cc1OC)-c1cc(=Nc3c(C)cc(C)cc3C)n(C)c(=O)n1CC2	91%
CCN1N=C(c2ccc(N(CC)CC)cc2)[C@H](C)CC1=O	-8.54%
